Compound activity: PubChem BioAssay, National Center for Advancing Translational Sciences (NCATS)
D1 antagonist: blocks dopamine activation of the human D1 receptor | 3.2% of 360,000 active | HEK293 TREx D1 cells, calcium flux, dopamine EC80; hits give low values | AID 504652 | P21728 | activity change, negative = inhibition, % at 10 µM; in the data active = activity change below about -30%; also: % is scaled to controls: 0 for no effect and ±100 for the full control effect
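Calcium flux readout: force-coupled, inducible Hek293 Trex D1 line, cells induced overnight at 30 C with tetracycline, dye-loaded 30–90 min at RT. Antagonism scored against EC80 dopamine challenge given 180 s after compound.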
D1 ag: activates the human D1 dopamine receptor; P21728; HEK293 T-REx D1 cells, calcium flux, agonist mode; activation, % at 2 µM; 1% of 360,000 active; also: 0% is about no effect
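Inducible HEK293 T-REx D1 cells, force-coupled to calcium signalling, were plated at 4000 cells/well with tetracycline and held overnight at 30 C. After no-wash calcium dye loading, compound-evoked calcium rise over 180 s flagged agonists.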
USP1 inh: inhibitors of human USP1/UAF1 deubiquitinase; O94782; recombinant USP1/UAF1, Ub-Rhodamine cleavage fluorescence; Potency, µM (doses to about 57.1 µM), for the others: at the highest dose activity change, negative = inhibition, usual class: inhibitors; 0.23% of 390,000 active; AID 743255; active = well fitted inhibition curve with a large enough effect; inconclusive = small, poorly fitted or top-dose-only effect; inactive = no such curve, though single readings can be large or run the other way; also: potency is read from the fitted curve at half-maximal effect; % is scaled to controls: 0 for no effect and ±100 for the full control effect; nearly all actives have a fitted effect of over 60% in size
Target sequence (O94782 whole entry, looked up): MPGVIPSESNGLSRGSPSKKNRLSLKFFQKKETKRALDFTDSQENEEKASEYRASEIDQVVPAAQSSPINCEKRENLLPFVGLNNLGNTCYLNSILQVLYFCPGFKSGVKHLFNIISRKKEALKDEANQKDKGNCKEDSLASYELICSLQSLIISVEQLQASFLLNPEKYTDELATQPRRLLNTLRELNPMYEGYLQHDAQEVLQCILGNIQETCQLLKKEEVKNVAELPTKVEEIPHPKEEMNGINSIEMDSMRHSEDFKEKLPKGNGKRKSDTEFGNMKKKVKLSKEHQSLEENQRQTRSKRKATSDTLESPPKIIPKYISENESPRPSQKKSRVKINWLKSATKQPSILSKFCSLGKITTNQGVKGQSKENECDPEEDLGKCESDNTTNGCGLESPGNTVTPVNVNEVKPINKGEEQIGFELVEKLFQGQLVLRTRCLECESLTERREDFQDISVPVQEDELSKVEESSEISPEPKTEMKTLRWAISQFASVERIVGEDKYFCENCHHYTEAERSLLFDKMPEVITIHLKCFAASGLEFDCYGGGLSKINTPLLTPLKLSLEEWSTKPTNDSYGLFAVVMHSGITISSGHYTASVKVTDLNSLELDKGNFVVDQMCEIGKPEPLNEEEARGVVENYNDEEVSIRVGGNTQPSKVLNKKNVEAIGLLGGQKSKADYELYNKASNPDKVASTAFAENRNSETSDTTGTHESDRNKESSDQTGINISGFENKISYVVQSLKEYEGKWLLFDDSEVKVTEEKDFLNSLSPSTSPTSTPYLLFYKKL
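In this screen, compounds sit with the deubiquitinase complex (1nM) for 15 min at room temperature before Ub-Rho is added at 150nM final. Fluorescence rise is then followed for 6 reads every 60 seconds.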
D1 PAM: potentiators of human D1 dopamine receptor. P21728. HEK293 TREx D1 cells, calcium flux, dopamine EC20 potentiation. potentiation, % at 10 µM. 0.036% of 360,000 active; in the data active = potentiation above about 30%; also: 0% is about no effect
TRHR agonist: activates the human TRH receptor. TRHR cells, calcium flux fluo-8, FDSS agonist mode. 0.18% of 360,000 active. activation, % at 2 µM; also: 0% is about no effect
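TRHR-expressing cells loaded with fluo-8 calcium dye; 23 nL library compound pin-transferred, kinetic FDSS fluorescence (Ex 480/Em 530) recorded about 180 s for agonist-induced calcium release, before a 10 nM TRH EC20 addition for potentiator mode.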
TRHR PAM: allosterically enhances the human TRH receptor. P34981. AID 493056. 0.66% of 360,000 active. TRHR cells, fluo-8 calcium fluorescence, EC20 TRH enhancement. enhancement, % at 2 µM; in the data active = enhancement above about 30%; also: 0% is about no effect
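Enhancer read-out: after compound pinning and an initial kinetic agonist-mode read, an EC20 of TRH (10 nM final) was injected and fluo-8 calcium signal (Ex 480/Em 530) followed at 1 s/cycle for 100 cycles in TRHR-expressing cells.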
An asterisk follows results filed as active; ? = inconclusive; . = no result given. Compounds with a hit are over-represented: about 4.4% of the library has one in this group of screens. Rule as the data show it, unless noted: active = activation above about 30%; inactive = the rest.

SMILES	D1 antagonist	D1 ag	USP1 inh	D1 PAM	TRHR agonist	TRHR PAM
COc1ccc(C)cc1NC(=O)c1nnn(-c2c(C)cccc2C)c1C	6.0	-0.8	-21.3%	-2.5	-0.3	0.8
CSc1ncccc1C(=O)N1CCCC(C(=O)c2ccc3ccccc3c2)C1 (configuration not stated)	-9.8	27.0	-20.3%	-6.0	-0.4	19.9
O=C(Nc1cc(S(=O)(=O)N2CCCCC2)ccc1Cl)c1ccccc1NS(=O)(=O)c1ccc(F)cc1	-33.0*	16.8	-17.1%	-3.1	2.7	-1.6
Cc1cc[n+](CC(=O)c2cccc([N+](=O)[O-])c2)c2ccccc12	1.2	3.4	-22.0%	0.0	1.3	34.2*
Cc1nc(/C(N)=N/OC(=O)c2ccc(Cl)cc2)c(C(F)(F)F)o1	-34.9*	-0.6	-10.7%	-0.8	-0.7	-4.9
CCOC(=O)C1CCCN(C(=O)c2ccc3c(c2)N(Cc2cccc(Cl)c2)C(=O)c2ccccc2S3(=O)=O)C1 (configuration not stated)	3.1	0.9	-2.1%	-0.3	-0.2	-4.0
CCc1ccc2ncc3c(-c4ccccc4)nn(-c4ccccc4)c3c2c1	14.1	8.8	-23.0%	11.9	-1.2	1.1
CCc1ccc(NC(=O)C2=CC=CN3CCS(=O)(=O)N=C23)cc1	8.9	0.0	-11.1%	7.0	0.1	-1.3
CN(C)C(=O)c1cn(-c2ccccc2)c(=O)c2ccccc12	-22.2	0.5	1.1%	1.3	0.9	5.6
CCc1noc(C)c1C(=O)N1CCN(c2cccc(C)c2C)CC1	-30.5*	4.1	-25.7%	-6.1	0.1	-1.5
Cc1cccc(C)c1NC1=C(Cl)C(=O)OC1OC(=O)c1ccccc1 (configuration not stated)	-48.5*	-1.2	-3.4%	-1.2	-0.5	-8.3
Cc1csc2ncc(C(=O)NCc3ccccc3Cl)c(=O)n12	-33.7*	0.8	-12.0%	-3.8	-0.2	-4.2
CCOc1ccccc1CN1CCC(Oc2cccc(C(=O)NCCOC)c2)CC1	-48.2*	3.0	-7.9%	-8.3	-1.0	2.8
COc1ccccc1N1CCN(S(=O)(=O)c2ccccc2F)CC1	-32.0*	15.9	-7.1%	8.8	0.2	-2.0
CN(C(=O)CSc1cn(CC(=O)N2CCCC2)c2ccccc12)c1ccccc1	-1.4	0.7	-17.4%	-0.3	0.3	0.8
Cc1cc(OC(C)C(=O)N2CCC(c3nc4ccccc4o3)CC2)ccc1Cl (configuration not stated)	2.4	0.9	7.9%	-0.4	0.5	-3.9
CC(=O)c1cc(C#N)c(SCCC(C)C)nc1C	-40.8*	7.6	-10.6%	-0.5	0.2	11.2
O=[N+]([O-])c1ccc(-c2csc(Nc3ccccc3)[n+]2Cc2ccccc2)cc1	-40.6*	4.8	-17.6%	-5.2	-1.6	2.1
Cc1ccccc1CC1C(=O)Nc2ccc(Br)cc21 (configuration not stated)	2.9	48.2*	-17.6%	31.7*	-2.6	11.4
NC(=O)c1ccc(Oc2ccc(Cl)c3ccccc23)c([N+](=O)[O-])c1	2.2	2.1	-23.9%	-4.9	-0.1	30.7*
Cc1cc(C(=O)CSc2nnc(-c3cccs3)o2)c(C)n1-c1ccccc1	-54.9*	2.0	-19.2%	1.9	-0.4	-5.9
CC(C)CN1CCC(=O)N([C@H](CSc2ccc(Br)cc2)Cc2ccccc2)CC1	-50.3*	9.3	-15.6%	2.6	0.6	-5.4
COc1ccccc1C1C(C#N)=C(N)Oc2c1oc(CO)cc2=O (configuration not stated)	-7.3	-0.3	-10.8%	-2.4	0.5	5.7
CC(=O)NC(c1cc(Cl)c2cccnc2c1O)C1CC1 (configuration not stated)	-54.9*	4.5	.	3.6	0.3	11.8
Clc1ccc(Cc2nc(-c3ccncc3)no2)cc1	-36.5*	11.0	-11.0%	1.1	-1.0	-1.6
SMILES	D1 antagonist	D1 ag	USP1 inh	D1 PAM	TRHR agonist	TRHR PAM
CCN1CCN(c2ccc(S(=O)(=O)N3CCCCC3)cc2NC(=O)COc2ccc(Cl)cc2)CC1	-43.0*	0.3	-8.0%	-5.3	-0.1	7.4
O=c1c2nncn2ccn1-c1ccc(F)c(F)c1	-2.2	1.2	-21.2%	-0.5	1.8	3.3
CCOC(=O)CN1C(=O)N(c2ccc(C)c(C)c2)S(=O)(=O)c2ccccc21	-1.9	-1.0	-13.8%	-3.0	0.1	-12.8
Cc1c(Cl)cccc1NC(=O)CCn1c(=O)c2cccn2c2ccccc21	-15.3	1.8	-4.1%	-3.5	-0.4	-1.8
Cn1c(=O)c2nc(SCC(=O)Nc3cc(Cl)cc(Cl)c3)n(C)c2n(C)c1=O	.	3.0	-5.7%	-2.5	0.7	-0.3
COc1ccc(OC)c(NC(=O)N2CC3CCCN3c3ccccc32)c1 (configuration not stated)	22.0	0.1	-9.8%	3.6	-0.2	6.9
Cc1cc(=O)n(Cc2ccc(F)cc2Cl)c2c1c(C)nn2C	-10.9	6.2	-16.3%	-4.5	-0.2	-0.2
CC(C)c1nc2oc3ccccc3c(=O)c2c(=O)n1-c1ccccc1	1.9	53.9*	-15.7%	8.8	-0.4	1.5
FC(F)(F)c1ccccc1NC(=S)Nc1ccccc1	-34.9*	0.2	-13.7%	1.1	-0.5	4.8
c1ccc(Cc2nnc(SCc3nc(-c4cccs4)no3)n2-c2ccccc2)cc1	4.3	8.2	-14.0%	1.1	1.4	4.1
O=C(NCc1ccc(F)cc1)C1CCCCN1S(=O)(=O)c1ccc(F)cc1 (configuration not stated)	-24.3	2.6	-0.3%	-3.8	-0.9	15.6
CC(C)CN1C2CCCC1CC(NC(=O)c1ccc([N+](=O)[O-])cc1)C2 (configuration not stated)	-48.1*	0.6	-16.7%	-8.8	0.6	-1.8
CCOc1cc(S(=O)(=O)n2ccc(C)n2)ccc1Br	-36.9*	7.6	-23.7%	-5.6	0.1	-13.7
Fc1ccc(NC(=S)NN2CCOCC2)cc1Cl	-32.3*	3.6	-16.8%	-2.9	-0.2	2.9
O=[N+]([O-])c1cccnc1N1CCN(c2ccc(F)cc2)CC1	-5.1	0.6	-17.9%	-3.0	1.3	36.8*
COc1ccc(/C=C(\NC(=O)c2ccccc2)C(=O)N2CCCCC2)cc1OC	-3.0	7.3	-8.6%	-5.2	0.5	0.6
CCCC(=O)Nc1ccc(Cl)c(NC(=S)NC(=O)C(C)C)c1	-36.8*	-0.2	-14.0%	-1.9	-0.2	2.1
COc1cc(Nc2nn(-c3ccc(OC(F)(F)F)cc3)nc2C(C)=O)cc(OC)c1	-7.6	2.5	3.3%	-1.9	3.2	4.5
Cc1ccc(C(=O)c2cn(Cc3ccccc3C)c3nc(C)ccc3c2=O)cc1	8.0	7.0	?	0.5	-0.1	0.8
